Shown are actives, neighbours in structure and some others; about 28% of the full set was active somewhere.
CYP2C9 activ = human CYP2C9 activators, primary screen, biochemical, luminescence | actives 1.4% (n = 96,000) | Cytochrome P450 2C9 (Homo sapiens), P11712 | activation factor at 5 µM | recombinant CYP2C9, luciferin-H conversion; hits give high values; factor 1 = untreated enzyme, 0 = blocked;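 active means activation factor of 2 or more for CYP2C9 at a 5 µM dose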;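 further: 0 = sulfaphenazole-blocked wells and 1 = vehicle-only wells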
Mac1 fbg inh = inhibitors of CD11b/CD18 adhesion to fibrinogen, primary screen, K562 cells, luminescence; AID 1497, 2009; Integrin beta-2 (Homo sapiens) + Integrin alpha-M (Homo sapiens), P05107+P11215; actives 0.54% (n = 93,000); ATPlite luminescence; Mn2+ added to activate the integrin; inhibition, % at 10 µM;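 active means primary inhibition of 50% or more at 10 µM, then 40% or more on retest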
Mac1 fbg enh = enhancers of CD11b/CD18 adhesion to fibrinogen, primary screen, K562 cells, luminescence. Integrin beta-2 (Homo sapiens) + Integrin alpha-M (Homo sapiens), P05107+P11215. activation, % at 10 µM. ATPlite luminescence. actives 0.07% (n = 93,000). AID 1499, 2009;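 active means 10 µM primary screen giving 50% or more activity, confirmed by 40% or more on retest at that dose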
CYP2C9 inhib = blockers of cytochrome P450 2C9 activity – biochemical, luminescence, ADME assay, primary screen; P11712; CYP2C9 Supersomes, luciferin-H conversion; inhibition, % at 5 µM; actives 20% (n = 96,000); AID 777, 2007;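 active means blocking of liver enzyme CYP2C9 beyond about 50% at 5 µM, limit read from the data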
CYP2C19 inhib = blockers of cytochrome P450 2C19 activity – biochemical, luminescence, ADME assay, primary screen; inhibition, % at 5 µM; actives 21% (n = 96,000); CYP2C19 Supersomes, luciferin-H EGE luminescence, 30 min; P33261; AID 778, 2007;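 active means CYP2C19 inhibition above a set limit at 5 µM in the primary screen, cut at about 50% in these data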;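 further: plate controls were negative control wells for no effect and 2.5 mM tranylcypromine positive control for full effect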
Target sequence (P33261 whole entry, looked up): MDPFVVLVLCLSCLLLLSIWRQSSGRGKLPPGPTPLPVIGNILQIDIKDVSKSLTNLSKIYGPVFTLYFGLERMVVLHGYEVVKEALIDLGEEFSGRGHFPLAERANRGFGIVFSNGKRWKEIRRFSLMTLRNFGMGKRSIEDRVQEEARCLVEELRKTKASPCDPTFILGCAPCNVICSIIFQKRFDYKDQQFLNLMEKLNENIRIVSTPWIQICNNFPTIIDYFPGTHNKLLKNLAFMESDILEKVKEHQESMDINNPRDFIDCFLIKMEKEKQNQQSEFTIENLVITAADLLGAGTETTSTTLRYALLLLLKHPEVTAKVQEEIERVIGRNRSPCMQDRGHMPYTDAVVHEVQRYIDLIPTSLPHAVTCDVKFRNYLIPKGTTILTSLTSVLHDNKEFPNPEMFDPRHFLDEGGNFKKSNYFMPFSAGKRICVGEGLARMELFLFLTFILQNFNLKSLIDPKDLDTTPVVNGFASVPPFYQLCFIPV
CYP2C19 act = human CYP2C19 activators, primary screen, biochemical, luminescence; AID 1025, 2008; 96,000 tested, under 10 active; activation factor at 5 µM; recombinant CYP2C19, luciferin-H EGE luminescence; hits give high values; 0 = fully inhibited enzyme, 1 = untreated enzyme; Cytochrome P450 2C19 (Homo sapiens), P33261;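 active means activation factor of at least 2 at 5 µM in the primary screen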;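 further: 0 = wells with 2.5 mM tranylcypromine and 1 = vehicle-only wells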
The depositor's hits bear a star.

For O=C(c1cnn2cccnc12)N1CCN(c2ccccc2)CC1 the results were CYP2C9 activ 1.3, Mac1 fbg inh -28, Mac1 fbg enh 12, CYP2C9 inhib -26, CYP2C19 inhib 87* and CYP2C19 act 0.1.
Cc1ccc(C(=O)CC2(O)C(=O)N(CCc3ccccc3)c3ccc(Br)cc32)o1 (stereo not given) was read as CYP2C9 activ 0.1, Mac1 fbg enh 3, CYP2C9 inhib 93*, CYP2C19 inhib 98* and CYP2C19 act 0.
For CC(NC(=O)c1cc(-c2cccs2)on1)c1ccccc1 (stereo not given) the results were CYP2C9 activ 1, Mac1 fbg inh 0, Mac1 fbg enh 6, CYP2C9 inhib 0, CYP2C19 inhib -11 and CYP2C19 act 1.1.
`CC(NC(=O)Nc1ccccc1)C(c1cccs1)N1CCN(C)CC1` (stereo not given) gave CYP2C9 activ 1, Mac1 fbg inh -13, Mac1 fbg enh 2, CYP2C9 inhib -3, CYP2C19 inhib -3 and CYP2C19 act 1.
Screening CC(Sc1nnc(-c2cccs2)n1-c1ccccc1)C(=O)NCc1ccc2c(c1)OCO2 (stereo not given) returned CYP2C9 activ 0.1, Mac1 fbg inh -18, Mac1 fbg enh -1, CYP2C9 inhib 93*, CYP2C19 inhib 75* and CYP2C19 act 0.3.
For CCCCN1CCc2c([nH]c3c(C)cccc23)C1=O the results were CYP2C9 activ 0.5, Mac1 fbg inh 3, Mac1 fbg enh -1, CYP2C9 inhib 48, CYP2C19 inhib 46 and CYP2C19 act 0.5.
COc1ccc(Oc2nccc(OC)c2C#N)cc1 was read as CYP2C9 activ 0.8, Mac1 fbg inh -3, Mac1 fbg enh 2, CYP2C9 inhib 20, CYP2C19 inhib 45 and CYP2C19 act 0.5.
For CN1CCN(C(=O)CSc2nc(-c3cccs3)ccc2C#N)CC1 the results were CYP2C9 activ 0.6, Mac1 fbg inh -2, Mac1 fbg enh 5, CYP2C9 inhib 37, CYP2C19 inhib 12 and CYP2C19 act 0.9.
For CC(C)OC(=O)CCc1nc2ccccc2[nH]c1=O the results were CYP2C9 activ 0.6, Mac1 fbg inh -46, Mac1 fbg enh 1, CYP2C9 inhib 44, CYP2C19 inhib 76* and CYP2C19 act 0.2.
CCN1C(=O)C(O)(CC(=O)c2ccccn2)c2ccccc21 (stereo not given) was read as CYP2C9 activ 1, Mac1 fbg inh -10, Mac1 fbg enh -5, CYP2C9 inhib 0, CYP2C19 inhib 0 and CYP2C19 act 1.
Cc1c(C(=O)OCC(=O)N2CC(=O)Nc3ccccc32)oc2ccc(Br)cc12 was read as CYP2C9 activ 1.3, Mac1 fbg inh 17, Mac1 fbg enh 1, CYP2C9 inhib -29, CYP2C19 inhib -26 and CYP2C19 act 1.3.
CN(C)S(=O)(=O)N1CCc2ccccc2C1 was read as CYP2C9 activ 2.4*, Mac1 fbg inh -3, Mac1 fbg enh -8, CYP2C9 inhib -136, CYP2C19 inhib 66* and CYP2C19 act 0.3.
`O=C(O)CCCC(=O)Nc1ccccc1C(=O)N1CCCC1` gave CYP2C9 activ 1, Mac1 fbg inh 13, Mac1 fbg enh -5, CYP2C9 inhib 0, CYP2C19 inhib -12 and CYP2C19 act 1.1.
O=C(CCn1c(=O)[nH]c2ccsc2c1=O)N(CCc1ccccc1)Cc1ccccc1 was read as CYP2C9 activ 0.3, Mac1 fbg inh -6, Mac1 fbg enh -8, CYP2C9 inhib 65*, CYP2C19 inhib 65* and CYP2C19 act 0.3.
Screening Cc1ccc(-n2nc(C)c(C3C(C#N)=C(N)OC4=C3C(=O)CC(C)(C)C4)c2Cl)cc1 (stereo not given) returned CYP2C9 activ 0.9, Mac1 fbg inh -8, Mac1 fbg enh -4, CYP2C9 inhib 11, CYP2C19 inhib 7 and CYP2C19 act 0.9.
For CC1=NOC(=O)/C1=C/c1ccc(N(C)C)cc1 the results were CYP2C9 activ 1, Mac1 fbg inh 4, Mac1 fbg enh -6, CYP2C9 inhib 3, CYP2C19 inhib -15 and CYP2C19 act 1.1.
For COc1ccc2c(CC(=O)Nc3ccc(OC)c(NS(=O)(=O)c4ccc(F)cc4)c3)coc2c1 the results were CYP2C9 activ 0.3, CYP2C9 inhib 74*, CYP2C19 inhib 72* and CYP2C19 act 0.3.
`O=C(CCN1C(=O)c2ccncc2C1=O)NCc1ccc(Cl)cc1` gave CYP2C9 activ 0.8, CYP2C9 inhib 19, CYP2C19 inhib -3 and CYP2C19 act 1.
`O=S1(=O)CCN(Cc2ccc(Cl)c(Cl)c2)CC1` gave CYP2C9 activ 1, CYP2C9 inhib 2, CYP2C19 inhib 54* and CYP2C19 act 0.5.
Screening CN(C)c1nc(OCCNC(=O)Nc2ccccc2)nc(N2CCOCC2)n1 returned CYP2C9 activ 0.2, Mac1 fbg inh -22, Mac1 fbg enh 2, CYP2C9 inhib 80*, CYP2C19 inhib 53* and CYP2C19 act 0.5.
COC(=O)Cn1c(CN(Cc2ccccc2)Cc2ccccc2)nc2c1c(=O)[nH]c(=O)n2C was read as CYP2C9 activ 0.5, CYP2C9 inhib 53*, CYP2C19 inhib 35 and CYP2C19 act 0.7.
COc1ccc(-n2c(C)c(C(C)=O)c(C(C)=O)c2C)cc1OC was read as CYP2C9 activ 1, Mac1 fbg inh -14, Mac1 fbg enh -3, CYP2C9 inhib 0, CYP2C19 inhib 68* and CYP2C19 act 0.3.
CC1(C)CC(NC(=O)c2coc(=O)c(Br)c2)CC(C)(C)N1 was read as CYP2C9 activ 0.9, Mac1 fbg inh 1, Mac1 fbg enh 0, CYP2C9 inhib 13, CYP2C19 inhib 0 and CYP2C19 act 1.
Screening Nc1nc(N2CCN(C/C=C/c3ccccc3)CC2)nc2ccccc12 returned CYP2C9 activ 0.3, Mac1 fbg inh -9, Mac1 fbg enh 0, CYP2C9 inhib 70*, CYP2C19 inhib 51* and CYP2C19 act 0.5.
Screening Cc1ccc(C(=O)Nc2ccccc2OC(F)F)cc1 returned CYP2C9 activ 1, Mac1 fbg inh 2, Mac1 fbg enh -4, CYP2C9 inhib -5, CYP2C19 inhib 17 and CYP2C19 act 0.8.
CC(C)(C)NC(=O)c1ccnc(C(C)(C)C)c1 was read as CYP2C9 activ 1, Mac1 fbg inh -2, Mac1 fbg enh 0, CYP2C9 inhib -3, CYP2C19 inhib 52* and CYP2C19 act 0.5.
Cc1cc(NCCCN2CCOCC2)n2c(nc3ccccc32)c1C#N was read as CYP2C9 activ 0.6, Mac1 fbg inh -21, Mac1 fbg enh -4, CYP2C9 inhib 40, CYP2C19 inhib 51* and CYP2C19 act 0.5.
CC1CCN(C(=O)C2Cc3ccccc3CN2S(=O)(=O)c2ccc(F)cc2)CC1 (stereo not given) was read as CYP2C9 activ 0.8, Mac1 fbg inh -14, Mac1 fbg enh -2, CYP2C9 inhib 21, CYP2C19 inhib 20 and CYP2C19 act 0.8.
Screening COC(=O)c1ccccc1NC(=O)CN1CCN(C23CC4CC(CC(C4)C2)C3)CC1 returned CYP2C9 activ 0.5, Mac1 fbg inh -1, Mac1 fbg enh -4, CYP2C9 inhib 53*, CYP2C19 inhib 33 and CYP2C19 act 0.7.
